Source: PubChem BioAssay (EPA / NIEHS)
Inconclusive results are not listed. Activity calls are given as the source filed them. How the source made its calls, unless noted: active means hit-call score of the fitted dose curve at least 0.9, where 1 is the maximum; inconclusive means response in the unintended direction; inactive means score below 0.9.

Columns and labels:
[1] = biological target: Glucocorticoid receptor (Homo sapiens) (UniProt P04150); experiment: ATG_GR_TRANS: Attagene TRANS-FACTORIAL HepG2 Assay for human Glucocorticoid Receptor (GR) (AID 2282978); conditions: HepG2 Attagene TRANS GR reporter, mRNA transcription;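 further: activators score as hits since higher reporter transcript over DMSO is fitted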
Glucocorticoid receptor (Homo sapiens), sequence (P04150 whole entry, looked up, the tested form may be a part): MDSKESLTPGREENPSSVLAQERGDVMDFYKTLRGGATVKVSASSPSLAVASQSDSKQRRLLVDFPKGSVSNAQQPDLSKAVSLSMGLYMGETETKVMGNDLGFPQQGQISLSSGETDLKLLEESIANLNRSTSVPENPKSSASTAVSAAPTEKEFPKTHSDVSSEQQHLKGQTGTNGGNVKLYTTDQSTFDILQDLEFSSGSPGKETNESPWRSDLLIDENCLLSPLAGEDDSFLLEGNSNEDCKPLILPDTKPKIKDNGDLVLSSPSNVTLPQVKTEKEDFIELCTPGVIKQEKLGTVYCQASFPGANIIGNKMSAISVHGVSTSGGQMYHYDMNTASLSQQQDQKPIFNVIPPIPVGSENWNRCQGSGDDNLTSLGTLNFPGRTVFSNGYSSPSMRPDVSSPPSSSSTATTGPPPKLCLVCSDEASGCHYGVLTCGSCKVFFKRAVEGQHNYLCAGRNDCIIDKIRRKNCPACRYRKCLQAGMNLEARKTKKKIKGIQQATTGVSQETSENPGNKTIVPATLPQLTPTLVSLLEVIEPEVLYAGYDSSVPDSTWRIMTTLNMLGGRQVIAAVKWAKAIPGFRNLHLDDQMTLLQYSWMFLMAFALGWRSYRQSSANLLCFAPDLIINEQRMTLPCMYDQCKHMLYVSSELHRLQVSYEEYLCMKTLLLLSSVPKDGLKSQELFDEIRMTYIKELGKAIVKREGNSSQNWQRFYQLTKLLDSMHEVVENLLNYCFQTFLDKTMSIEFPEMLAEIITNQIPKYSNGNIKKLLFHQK
In short: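 Fluorescent capillary-electrophoresis quantitation of reporter mRNA is the readout, taken 24 h after dosing human HepG2 cells carrying transiently transfected GAL4-UAS reporter units activated by chimeric NR-GAL4 fusions; activity scored as induction over DMSO.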

[2] = biological target: Oxysterols receptor LXR-alpha (Homo sapiens) (UniProt Q13133); experiment: ATG_LXRa_TRANS: Attagene TRANS-FACTORIAL HepG2 Assay for human Liver X Receptor alpha (LXRa) (AID 2282980); conditions: HepG2 Attagene TRANS reporter, LXRa transactivation
Oxysterols receptor LXR-alpha (Homo sapiens), sequence (Q13133 whole entry, looked up, the tested form may be a part): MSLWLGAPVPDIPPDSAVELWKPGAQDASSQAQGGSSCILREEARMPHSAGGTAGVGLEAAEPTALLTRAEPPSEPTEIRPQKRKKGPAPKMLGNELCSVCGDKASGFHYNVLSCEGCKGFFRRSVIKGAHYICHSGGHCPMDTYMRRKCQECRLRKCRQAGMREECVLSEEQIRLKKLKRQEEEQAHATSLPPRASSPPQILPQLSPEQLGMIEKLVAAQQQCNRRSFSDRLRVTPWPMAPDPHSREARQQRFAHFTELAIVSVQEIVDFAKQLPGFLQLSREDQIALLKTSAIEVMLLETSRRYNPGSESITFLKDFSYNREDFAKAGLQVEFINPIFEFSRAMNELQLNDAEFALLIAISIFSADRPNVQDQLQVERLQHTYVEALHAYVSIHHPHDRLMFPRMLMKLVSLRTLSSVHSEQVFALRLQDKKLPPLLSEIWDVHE
In short: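 HepG2 cells transiently transfected with GAL4-UAS reporter units for chimeric NR-Gal4 proteins, exposed to chemicals for 24 h. Reporter mRNA quantified by RT-PCR and capillary electrophoresis; gain of signal fitted relative to DMSO.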

[3] = biological target: Oxysterols receptor LXR-beta (Homo sapiens) (UniProt P55055); experiment: ATG_LXRb_TRANS: Attagene TRANS-FACTORIAL HepG2 Assay for human Liver X Receptor beta (LXRb) (AID 2282981); conditions: HepG2 Attagene TRANS GAL4-LXRb reporter, mRNA
Oxysterols receptor LXR-beta (Homo sapiens), sequence (P55055 whole entry, looked up, the tested form may be a part): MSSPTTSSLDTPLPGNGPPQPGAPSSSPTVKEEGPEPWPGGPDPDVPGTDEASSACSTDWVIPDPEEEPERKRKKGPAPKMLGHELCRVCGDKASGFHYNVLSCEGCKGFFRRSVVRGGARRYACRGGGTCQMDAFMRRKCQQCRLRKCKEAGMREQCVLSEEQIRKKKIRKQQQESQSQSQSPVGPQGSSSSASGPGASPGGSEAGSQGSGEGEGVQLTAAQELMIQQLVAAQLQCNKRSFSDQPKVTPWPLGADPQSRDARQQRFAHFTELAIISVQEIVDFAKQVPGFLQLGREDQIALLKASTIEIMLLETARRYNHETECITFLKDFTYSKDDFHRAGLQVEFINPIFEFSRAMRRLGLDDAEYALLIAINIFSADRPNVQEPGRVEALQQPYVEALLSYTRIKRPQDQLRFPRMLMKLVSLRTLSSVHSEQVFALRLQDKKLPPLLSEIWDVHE
In short: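 Readout: fluorescent reporter mRNA fragments resolved by capillary electrophoresis after RT-PCR. System: transiently transfected human HepG2, exogenous LXRb-Gal4 chimera driving GAL4-UAS reporter, 24 h dosing. Activity fitted upward against DMSO baseline.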

[4] = biological target: human Peroxisome Proliferator-activated Receptor delta (PPARd), PPARD (gene 5467) (UniProt Q03181); experiment: ATG_PPARd_TRANS: Attagene TRANS-FACTORIAL HepG2 Assay for human Peroxisome Proliferator-activated Receptor delta (PPARd) (AID 2283002)
human Peroxisome Proliferator-activated Receptor delta (PPARd), PPARD (gene 5467), sequence (Q03181 whole entry, looked up, the tested form may be a part): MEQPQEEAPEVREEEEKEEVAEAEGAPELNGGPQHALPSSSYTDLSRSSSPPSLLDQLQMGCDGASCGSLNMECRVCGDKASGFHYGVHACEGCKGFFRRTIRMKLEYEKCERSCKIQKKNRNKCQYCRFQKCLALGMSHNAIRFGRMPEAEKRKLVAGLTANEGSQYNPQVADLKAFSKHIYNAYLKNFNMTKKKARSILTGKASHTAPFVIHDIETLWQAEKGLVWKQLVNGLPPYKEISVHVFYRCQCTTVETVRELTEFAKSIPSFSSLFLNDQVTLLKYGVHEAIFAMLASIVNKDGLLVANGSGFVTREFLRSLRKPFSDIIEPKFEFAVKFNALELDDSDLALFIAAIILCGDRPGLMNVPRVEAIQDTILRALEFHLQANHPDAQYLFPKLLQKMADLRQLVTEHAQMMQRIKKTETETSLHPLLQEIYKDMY
In short: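 Fluorescence from capillary electrophoresis of labelled RT-PCR reporter fragments gives the signal; DMSO sets baseline. Cells: HepG2 transiently carrying GAL4-UAS reporter units plus chimeric nuclear receptor-Gal4 proteins, exposed to chemicals for 24 h.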

[5] = biological target: Peroxisome proliferator-activated receptor gamma (Homo sapiens) (UniProt P37231); experiment: ATG_PPARg_TRANS: Attagene TRANS-FACTORIAL HepG2 Assay for human Peroxisome Proliferator-activated Receptor-gamma (PPARg) (AID 2283007)
In short: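 Transient transfection of HepG2 with GAL4-UAS-driven reporter units; chemical dosing 24 h; total RNA → oligo(dT) RT → PCR with reporter primers → 6-FAM primer extension → HpaI digest 2 h 37 C → capillary electrophoresis. Positive direction vs DMSO.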

[6] = biological target: Nuclear receptor subfamily 1 group I member 2 (Homo sapiens) (UniProt O75469); experiment: ATG_PXR_TRANS: Attagene TRANS-FACTORIAL HepG2 Assay for human Pregnane X Receptor (PXR) (AID 2283008)
Nuclear receptor subfamily 1 group I member 2 (Homo sapiens), sequence (O75469 whole entry, looked up, the tested form may be a part): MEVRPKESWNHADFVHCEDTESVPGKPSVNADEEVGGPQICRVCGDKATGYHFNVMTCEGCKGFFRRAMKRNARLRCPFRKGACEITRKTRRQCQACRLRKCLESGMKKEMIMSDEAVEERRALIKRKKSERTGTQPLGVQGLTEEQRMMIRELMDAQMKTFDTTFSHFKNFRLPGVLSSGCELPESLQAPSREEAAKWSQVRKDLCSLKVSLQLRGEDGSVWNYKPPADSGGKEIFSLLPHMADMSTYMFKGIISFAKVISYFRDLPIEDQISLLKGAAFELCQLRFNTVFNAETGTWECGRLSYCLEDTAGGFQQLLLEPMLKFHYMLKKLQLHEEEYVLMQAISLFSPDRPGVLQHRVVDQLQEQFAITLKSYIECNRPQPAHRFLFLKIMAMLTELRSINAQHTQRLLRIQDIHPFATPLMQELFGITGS
In short: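 HepG2 transfected (FuGene 6) with GAL4-UAS reporter units + PXR-Gal4 chimera; dosed 24 h. Total RNA → oligo(dT) RT → PCR → 6-FAM primer extension → HpaI cut → CE. Gain-of-signal vs DMSO.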

[7] = ATG_XTT_Cytotoxicity: Cytotoxicity Assessment in the Attagene TRANS-FACTORIAL HepG2 Assay (AID 2283584)
In short: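 HepG2 cells transiently transfected with GAL4-UAS multiple reporter units, dosed 24 h; cytotoxicity read by XTT as loss of signal versus DMSO baseline.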

[8] = ACEA_ER_AUC_viability: ACEA Biosciences xCELLigence Real-Time Cell Analysis on Estrogen Receptor Agonism for Viability (AID 2283782);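 further: hit means loss of impedance signal meaning reduced cell growth or viability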
In short: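 Read-out: real-time electrical impedance (RT-CES) area under curve, loss of signal taken as reduced viability, normalized to DMSO baseline. T-47D cells, charcoal-stripped serum medium, compounds up to 100 uM final, continuous exposure, 80 h.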

[9] = CCTE_Harrill_HTTr_Viability_MCF7: CCTE's 6-hour Cell Viability Assessment for the High-Throughput Transcriptomics (HTTr) Platform, in MCF-7 cells cultured in DMEM + 10% fetal bovine serum, Harrill Lab (AID 2284010; active means hit-call score of the fitted dose curve at least 0.9, where 1 is the maximum; inactive means score below 0.9)
In short: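 Eight-point concentration series, six-hour exposure. Propidium iodide exclusion imaged to assess membrane integrity as a cytotoxicity readout; bidirectional fitting was done with DMSO as negative control and activity baseline.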

[10] = CCTE_Harrill_HTTr_Apoptosis_MCF7: CCTE's 6-hour Apoptosis Assessment for the High-Throughput Transcriptomics (HTTr) Platform, in MCF-7 cells cultured in DMEM + 10% fetal bovine serum, Harrill Lab (AID 2284011; active means hit-call score of the fitted dose curve at least 0.9, where 1 is the maximum; inactive means score below 0.9)
In short: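 MCF-7 cells in DMEM + 10% FBS exposed 6 h to chemicals over an eight-point dilution series. Caspase-3/7 activation imaged by high-content CellEvent Green staining; fitted bidirectionally versus DMSO.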

[11] = biological target: human RAR-related Orphan Receptor beta (RORb), RORB (gene 6096) (UniProt Q92753); experiment: ATG_RORb_TRANS: Attagene TRANS-FACTORIAL HepG2 Assay for human RAR-related Orphan Receptor beta (RORb) (AID 2283010)
human RAR-related Orphan Receptor beta (RORb), RORB (gene 6096), sequence (Q92753 whole entry, looked up, the tested form may be a part): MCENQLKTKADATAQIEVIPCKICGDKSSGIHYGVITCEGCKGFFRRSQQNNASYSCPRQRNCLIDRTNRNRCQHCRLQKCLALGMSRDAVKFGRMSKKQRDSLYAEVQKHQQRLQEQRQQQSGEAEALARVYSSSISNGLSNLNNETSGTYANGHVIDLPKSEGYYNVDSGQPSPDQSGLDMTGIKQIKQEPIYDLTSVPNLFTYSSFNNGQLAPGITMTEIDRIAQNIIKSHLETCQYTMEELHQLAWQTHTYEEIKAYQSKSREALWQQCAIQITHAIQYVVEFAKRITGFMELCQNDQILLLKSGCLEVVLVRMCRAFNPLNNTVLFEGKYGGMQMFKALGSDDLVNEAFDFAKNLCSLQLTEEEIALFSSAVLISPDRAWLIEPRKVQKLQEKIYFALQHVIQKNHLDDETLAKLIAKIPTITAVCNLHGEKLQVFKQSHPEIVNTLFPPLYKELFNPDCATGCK
In short: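 Multiplexed transcription-factor reporter assay: HepG2 cells transiently carrying NR-Gal4/GAL4-UAS constructs, 24 h treatment, mRNA quantified by RT-PCR plus capillary electrophoresis fluorescence; activity scored as induction over DMSO.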

[12] = biological target: human Vitamin D Receptor (VDR), VDR (gene 7421) (UniProt P11473); experiment: ATG_VDR_TRANS: Attagene TRANS-FACTORIAL HepG2 Assay for human Vitamin D Receptor (VDR) (AID 2283022)
human Vitamin D Receptor (VDR), VDR (gene 7421), sequence (P11473 whole entry, looked up, the tested form may be a part): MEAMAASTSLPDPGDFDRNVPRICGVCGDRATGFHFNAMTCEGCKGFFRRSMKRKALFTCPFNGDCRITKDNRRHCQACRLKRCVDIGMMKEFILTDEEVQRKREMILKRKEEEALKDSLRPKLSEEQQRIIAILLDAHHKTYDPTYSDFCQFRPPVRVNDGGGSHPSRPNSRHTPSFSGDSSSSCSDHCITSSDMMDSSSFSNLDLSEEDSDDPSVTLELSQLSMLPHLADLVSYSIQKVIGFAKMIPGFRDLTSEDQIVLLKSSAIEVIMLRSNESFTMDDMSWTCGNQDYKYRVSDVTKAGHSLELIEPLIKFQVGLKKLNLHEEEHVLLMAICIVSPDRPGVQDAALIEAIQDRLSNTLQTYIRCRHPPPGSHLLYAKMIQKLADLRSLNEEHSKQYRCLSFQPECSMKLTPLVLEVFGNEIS
In short: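 HepG2 cells were transiently transfected with GAL4-UAS reporter units and a chimeric VDR-Gal4 construct, then dosed for 24 hours. Reporter mRNA was quantified by RT-PCR, fluorescent labeling, HpaI digestion and capillary electrophoresis; gain of signal analysed vs DMSO.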

[13] = TOX21_p53_BLA_p3_viability: Viability Assessment in the Tox21 HCT-116 p53 Agonism Beta-lactamase Assay, Phase 3 (AID 2283593);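 further: cells exposed to compound for 16 h before reading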
In short: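 HCT116 cells, 4000/well, dosed 5 h after plating by pin transfer (217-fold dilution from DMSO stock) and incubated 16 h at 37C, 5% CO2. Viability read as ATP luminescence with CellTiter-Glo after 30 min at room temperature.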

[14] = TOX21_p53_BLA_p4_viability: Viability Assessment in the Tox21 HCT-116 p53 Agonism Beta-lactamase Assay, Phase 4 (AID 2283597);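 further: hits lower the luminescence signal meaning cytotoxicity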
In short: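 4000 HCT116 cells per well; 5 h attachment; compounds from DMSO, 217-fold dilution; 16 h at 37C. Then CCF4-AM, 2 h RT, followed by CellTiter-Glo, 30 min RT, luminescence. Decrease = cytotoxicity.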

[15] = ATG_GAL4_TRANS: Attagene TRANS-FACTORIAL HepG2 Assay for GAL4 (Internal Marker) (AID 2282976); conditions: HepG2 Attagene TRANS GAL4 internal marker reporter
In short: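 Background-control readout: GAL4-UAS reporter transcript in transiently transfected HepG2 cells after 24 h compound exposure. Measured by RT-PCR, 6-FAM primer extension, HpaI digest and capillary electrophoresis; gain-of-signal fit versus DMSO.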

[16] = biological target: human RAR-related Orphan Receptor gamma (RORg), RORC (gene 6097) (UniProt P51449); experiment: ATG_RORg_TRANS: Attagene TRANS-FACTORIAL HepG2 Assay for human RAR-related Orphan Receptor gamma (RORg) (AID 2283011)
human RAR-related Orphan Receptor gamma (RORg), RORC (gene 6097), sequence (P51449 whole entry, looked up, the tested form may be a part): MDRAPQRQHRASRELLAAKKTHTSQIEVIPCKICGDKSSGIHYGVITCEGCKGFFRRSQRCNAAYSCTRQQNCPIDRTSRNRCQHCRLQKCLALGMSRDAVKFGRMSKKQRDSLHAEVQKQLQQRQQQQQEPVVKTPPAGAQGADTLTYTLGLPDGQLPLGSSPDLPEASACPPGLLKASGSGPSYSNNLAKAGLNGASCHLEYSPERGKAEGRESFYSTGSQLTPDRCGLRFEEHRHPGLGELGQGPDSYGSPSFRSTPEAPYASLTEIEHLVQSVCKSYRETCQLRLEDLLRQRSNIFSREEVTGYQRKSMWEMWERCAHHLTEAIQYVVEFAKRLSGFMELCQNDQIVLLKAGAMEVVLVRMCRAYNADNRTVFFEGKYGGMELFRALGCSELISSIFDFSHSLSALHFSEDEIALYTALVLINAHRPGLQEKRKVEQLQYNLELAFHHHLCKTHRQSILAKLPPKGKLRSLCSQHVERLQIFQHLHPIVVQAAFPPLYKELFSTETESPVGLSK
In short: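 HepG2 cells transiently transfected with GAL4-UAS reporter units and chimeric RORg-Gal4 construct; after 24 h chemical exposure, reporter mRNA measured by RT-PCR with fluorescent capillary electrophoresis, gain of signal fitted against DMSO.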

[17] = biological target: Bile acid receptor (Homo sapiens) (UniProt Q96RI1); experiment: ATG_IR1_CIS: Attagene CIS-FACTORIAL HepG2 Assay for human Nuclear Receptor Subfamily 1 Group H Member 4 (NR1H4), IR1 submotif (AID 2282946; active means hit-call score of the fitted dose curve at least 0.9, where 1 is the maximum; inactive means score below 0.9); conditions: IR1 reporter transcription, actives raise or lower the signal
Bile acid receptor (Homo sapiens), sequence (Q96RI1 whole entry, looked up, the tested form may be a part): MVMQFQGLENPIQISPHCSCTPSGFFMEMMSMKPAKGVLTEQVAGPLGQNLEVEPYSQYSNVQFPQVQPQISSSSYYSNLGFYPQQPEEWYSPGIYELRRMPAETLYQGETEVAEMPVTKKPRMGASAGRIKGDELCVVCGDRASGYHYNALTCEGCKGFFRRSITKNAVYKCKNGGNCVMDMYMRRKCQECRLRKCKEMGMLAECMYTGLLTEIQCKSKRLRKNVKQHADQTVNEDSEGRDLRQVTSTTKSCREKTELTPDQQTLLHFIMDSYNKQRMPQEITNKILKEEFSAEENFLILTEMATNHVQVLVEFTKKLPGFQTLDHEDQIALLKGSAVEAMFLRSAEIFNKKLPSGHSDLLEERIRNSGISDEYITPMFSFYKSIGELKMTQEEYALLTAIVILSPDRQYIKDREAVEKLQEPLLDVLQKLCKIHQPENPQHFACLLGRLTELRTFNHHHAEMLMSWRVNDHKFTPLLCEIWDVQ
In short: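 Fluorescence of capillary-separated, HpaI-digested RT-PCR reporter products gave IR1-element mRNA induction in HepG2 cells 24 h after dosing. Endogenous transcription factors drove the cis-regulated reporters; activity was fitted bidirectionally against DMSO.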

[18] = ATG_M_19_TRANS: Attagene TRANS-FACTORIAL HepG2 Assay for M19 Transcription Factor (Internal Marker) (AID 2282974); conditions: HepG2 Attagene TRANS-FACTORIAL M19 internal marker reporter
In short: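 Fluorescence of 6-FAM-labelled reporter cDNA fragments, separated by capillary electrophoresis, served as the readout. These derived from HepG2 cells carrying transfected GAL4-UAS reporter units after 24 h dosing, with DMSO as negative control.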

[19] = biological target: human Thyroid Receptor alpha (THRa1), THRA (gene 7067) (UniProt P10827); experiment: ATG_THRa1_TRANS: Attagene TRANS-FACTORIAL HepG2 Assay for human Thyroid Receptor alpha (THRa1) (AID 2283014)
human Thyroid Receptor alpha (THRa1), THRA (gene 7067), sequence (P10827 whole entry, looked up, the tested form may be a part): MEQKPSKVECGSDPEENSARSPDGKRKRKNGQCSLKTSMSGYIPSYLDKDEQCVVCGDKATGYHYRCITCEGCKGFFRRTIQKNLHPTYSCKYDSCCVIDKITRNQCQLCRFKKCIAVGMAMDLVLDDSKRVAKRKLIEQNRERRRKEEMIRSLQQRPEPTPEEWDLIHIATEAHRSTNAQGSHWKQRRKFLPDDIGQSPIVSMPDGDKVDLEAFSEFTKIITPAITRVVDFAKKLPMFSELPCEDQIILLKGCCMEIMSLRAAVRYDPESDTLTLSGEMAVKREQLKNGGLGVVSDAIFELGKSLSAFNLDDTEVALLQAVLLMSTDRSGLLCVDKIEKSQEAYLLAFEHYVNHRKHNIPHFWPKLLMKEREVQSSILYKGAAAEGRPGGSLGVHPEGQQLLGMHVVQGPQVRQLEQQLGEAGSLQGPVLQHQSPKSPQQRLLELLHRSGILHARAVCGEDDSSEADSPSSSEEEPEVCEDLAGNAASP
In short: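 HepG2 cells transiently transfected with chimeric NR-Gal4 and GAL4-UAS reporter units, dosed 24 h. Reporter mRNA quantified by RT-PCR, fluorescent labeling, HpaI digestion and capillary electrophoresis; gain-of-signal fit versus DMSO.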

[20] = biological target: Bile acid receptor (Homo sapiens) (UniProt Q96RI1); experiment: ATG_FXR_TRANS: Attagene TRANS-FACTORIAL HepG2 Assay for Farnesoid X Receptor (FXR) (AID 2282979); conditions: HepG2 Attagene TRANS FXR-GAL4 reporter transcription;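 further: hits raise reporter mRNA above DMSO so AC50 marks FXR activation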
In short: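 HepG2 cells were transiently transfected with GAL4-UAS reporters driven by chimeric NR-Gal4 proteins and dosed for 24 h. Reporter mRNA was quantified by RT-PCR, fluorescent labelling, HpaI digestion and capillary electrophoresis, with gain of signal scored versus DMSO.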

Measured: AC50

Cc1cc(O)cc(C)c1Cl
inactive: [1] | [2] | [3] | [4] | [5] | [6] | [7] | [9] | [10]
active: [8] 81.1 µM

Clc1ccc(Sc2cc(Cl)c(Cl)cc2Cl)cc1
inactive: [1] | [2] | [3] | [5] | [11] | [12] | [13] | [14]
active: [6] 2.22 µM

CCCOCCC
inactive: [15] | [1] | [2] | [3] | [5] | [6] | [7] | [13] | [14] | [8]

CCCC(=O)OC
inactive: [3] | [5] | [6] | [16] | [12] | [13]

CCCCOC(=O)COc1ccc(Cl)cc1Cl
inactive: [18] | [5] | [11] | [12] | [7] | [8]
active: [17] 24.4 µM

CC(C)=CCOC(=O)c1ccccc1
active: [8] 50 µM
not listed: [5] | [6] | [9] | [10] | [11] | [15] | [17] | [20]
inactive: all other assays above

CC(=O)CCc1ccccc1
inactive: [18] | [3] | [11] | [16] | [12] | [13] | [14]

COC(=O)[C@]1(C)CCC[C@@]2(C)[C@H]1CC=C1C=C(C(C)C)CC[C@@H]12
active: [17] 6.77 µM | [20] 33 µM | [6] 25.1 µM | [8] 73.3 µM
inactive: [2] | [3] | [12] | [13] | [14]

Cc1ccnc(N)c1
inactive: [17] | [18] | [3] | [5] | [19] | [14] | [9] | [10]

CCOc1ccc2c(c1)C(C)CC(C)(C)N2 (centres undefined)
active: [2] 14.5 µM | [6] 3.63 µM
inactive: [17] | [18] | [20] | [3] | [4] | [5] | [12] | [7]

C=C(C)C(=O)OCCCCCC
inactive: [15] | [1] | [2] | [3] | [5] | [11] | [19] | [12] | [14]

[O-][n+]1ccc(Cl)cc1
inactive: [17] | [15] | [1] | [20] | [3] | [4] | [11] | [16] | [12]

CCCCCCC1CCC(=O)O1 (centres undefined)
inactive: [18] | [2] | [3] | [4] | [5] | [6] | [12] | [7] | [8]

O=C1CCCCCCCCCCCCCC1
inactive: [1] | [2] | [3] | [4] | [12] | [7] | [13] | [14] | [8]
